Holding throughout (experiment): NCI-60 one-dose screen, 48 h (100 = growth as untreated, 0 = no growth, -100 = all killed)
The test system of assay [1] is T-47D breast.
Assay [2] has as its system BT-549 breast.
Assay [3] deals with MDA-MB-435 melanoma.
The test system of assay [4] is SW-620 colon.
The test system of assay [5] is MCF7 breast.
Assay [6] concerns HCT-116 colon.
The test system of assay [7] is HCC-2998 colon.
Assay [8] concerns KM12 colon.

Twelve molecules from PubChem BioAssay (NCI) can be followed below.

Where “and” joins values, the source holds several entries; their conditions need not be identical. Equal values may be shown once. About 83,000 compounds went through this panel and 20% of them were active in at least one assay; those are over-represented in the sample as a whole.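 Testing used 96-well plates and a 48-hour single-concentration exposure. Example: -40 means 40% of the starting cells died.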 Values without a mark were called inactive. Calls of active or inactive are those of the source. The calls were made as follows: active = growth percent below 10; inactive = the rest. Where a SMILES comes first, the peptide text is derived from it. [ ]: non-standard residue; d: D form. ξ: configuration not given here. ξV = CC(C)C(N)C(=O)O

For the molecule `COc1cccc2c1C(=O)c1c(O)c3c(c(O)c1C2=O)C[C@@](O)(C(=O)CO)C[C@@H]3OC1CC(N)C(O)C(C)O1` (stereo not given in full), the growth is 90.7% in assay [1] (0.0025 µM); 13.2% in assay [1] (1 µM); 39.5% in assay [1] (2.5 µM); -11.3% (active) in assay [1] (10 µM); 81.9% in assay [2] (0.0025 µM); 5.17% (active) in assay [2] (1 µM). In addition, the growth in assay [2] (2.5 µM) was 65.6%; in assay [2] (10 µM), -59.2% (active); in assay [3] (0.0025 µM) it was 99%; in assay [3] (1 µM) it was 50.1%; in assay [3] (2.5 µM), 72.5%; in assay [3] (10 µM), -83.9% (active). Also, the growth was 91.7% in assay [4] (0.0025 µM); -1.05% (active) in assay [4] (1 µM); 1.93% (active) in assay [4] (10 µM); 71.4% in assay [5] (0.0025 µM); 18.7% in assay [5] (1 µM); 7.74% (active) in assay [5] (2.5 µM). For the same molecule, the growth was 3.37% (active) in assay [5] (10 µM); 76.1% in assay [6] (0.0025 µM); 8.95% (active) in assay [6] (1 µM); 28.1% in assay [6] (2.5 µM); 2.8% (active) in assay [6] (10 µM); 84.7% in assay [7] (0.0025 µM). In addition, the growth in assay [7] (1 µM) is 59.8%; in assay [7] (2.5 µM), -13.3% (active); in assay [7] (10 µM), -54.4% (active); in assay [8] (0.0025 µM), 93.1%; in assay [8] (1 µM), 32.1%; in assay [8] (10 µM), 4.23% (active).

For `NC(=O)SCC(=O)NNc1ccccc1`, the growth in assay [1] (10 µM) is 73.5%; in assay [2] (10 µM), 113%; in assay [3] (10 µM) it was 101%; in assay [4] (10 µM), 87.5%; in assay [5] (10 µM), 94.2%; in assay [6] (10 µM), 94.6%. Besides, the growth in assay [7] (10 µM) was 103%; in assay [8] (10 µM), 81.3%.

Regarding `O=C1C=C(O)c2ccccc2C1=O.[Ag]`, the growth in assay [1] (10 µM) is 79.5%; in assay [2] (10 µM), 115%; in assay [3] (10 µM) it was 111%; in assay [4] (10 µM) it was 106%; in assay [5] (10 µM) it was 95.7%; in assay [6] (10 µM), 111%. The growth in assay [7] (10 µM) was 88.8%; in assay [8] (10 µM), 96.4%.

Take `O=C1NC(=O)c2cc([N+](=O)[O-])ccc21`: the growth in assay [1] (10 µM) was 103%; in assay [2] (10 µM), 123%; in assay [3] (10 µM), 105%; in assay [4] (10 µM), 103%; in assay [5] (10 µM) it was 107%; in assay [6] (10 µM) it was 116%. The growth in assay [7] (10 µM) is 102%; in assay [8] (10 µM), 110%.

With `NNc1ccc2ccccc2c1`, the growth is 70.2% and 98.5% in assay [1] (10 µM); 96.4% in assay [2] (10 µM); 98.8% and 103% in assay [3] (10 µM); 96.1% in assay [4] (10 µM); 74.8% and 80.2% in assay [5] (10 µM); 102% and 90.2% in assay [6] (10 µM). Further, the growth in assay [7] (10 µM) is 98%; in assay [8] (10 µM), 74.3% and 98.7%.

For the molecule `CCN1/C(=C/C=C/C=C/c2sc3ccccc3[n+]2CC)Sc2ccccc21`, the growth was -32.2% (active) in assay [1] (10 µM); -42.3% (active) in assay [2] (10 µM); -76.9% (active) in assay [3] (10 µM); -31.1% (active) in assay [4] (10 µM); -44.2% (active) in assay [5] (10 µM); -25.9% (active) in assay [6] (10 µM). For the same molecule, the growth in assay [7] (10 µM) was -88.5% (active); in assay [8] (10 µM) it was -88.3% (active).

On to `COC1OCC(O)C(O)C1O` (stereo not given), for which the growth in assay [1] (10 µM) was 105%; in assay [2] (10 µM), 105%; in assay [3] (10 µM), 100%; in assay [4] (10 µM), 99.3%; in assay [5] (10 µM) it was 90.7%; in assay [6] (10 µM), 102%. For the same molecule, the growth in assay [7] (10 µM) was 107%; in assay [8] (10 µM) it was 103%.

For `O=C1C=CC(=CC=C2C=CN(CCCCCCCCCCCO)C=C2)C=C1`, the growth is -11% (active) in assay [2] (10 µM); 18.9% in assay [3] (10 µM); 41.9% in assay [4] (10 µM); 8.64% (active) in assay [5] (10 µM); 23.3% in assay [6] (10 µM); 57.9% in assay [7] (10 µM). The growth in assay [8] (10 µM) is 24.2%.

As to `CC(C)C(NC(=O)CN)C(=O)O` (stereo not given) (H-Gly-[ξV]-OH), the growth in assay [1] (10 µM) is 102%; in assay [2] (10 µM) it was 83.4% and 116%; in assay [3] (10 µM), 104% and 101%; in assay [4] (10 µM), 117% and 101%; in assay [5] (10 µM), 106% and 101%; in assay [6] (10 µM), 96.9% and 107%. Besides, the growth in assay [7] (10 µM) was 103% and 106%; in assay [8] (10 µM), 109% and 106%.

Consider `CN1CCN(CCCN2c3ccccc3Sc3ccc(C(F)(F)F)cc32)CC1`, for which the growth in assay [2] (10 µM) is 70.6%; in assay [3] (10 µM) it was 27.6%; in assay [4] (10 µM), 34.3%; in assay [5] (10 µM) it was 13.9%; in assay [6] (10 µM), 36%; in assay [7] (10 µM) it was -6.16% (active). Moreover, in assay [8] (10 µM), the growth is 40.2%.

For the molecule `O=C(/C=C/c1ccccn1)c1ccccc1`, the growth is 66.9% in assay [1] (10 µM); 52.4% in assay [3] (10 µM); -51.3% (active) in assay [4] (10 µM); 15% in assay [5] (10 µM); -90.8% (active) in assay [6] (10 µM); 62.9% in assay [7] (10 µM). Moreover, the growth in assay [8] (10 µM) is 7.87% (active).

For `CC(=O)Nc1cc(C)ccc1C`, the growth in assay [1] (10 µM) is 107%; in assay [2] (10 µM), 112%; in assay [3] (10 µM) it was 102%; in assay [4] (10 µM), 96.4%; in assay [5] (10 µM), 105%; in assay [6] (10 µM), 96.9%. Besides, the growth in assay [7] (10 µM) was 100%; in assay [8] (10 µM), 97.4%.
